# G9a inh: inhibitors of human histone lysine methyltransferase G9a; AID 504332; Q96KQ7; G9a H3K9 monomethylation, AlphaScreen, 2 h; 8.8% of 350,000 active; Potency, µM (top dose mostly 102 µM), for inactives: at the highest dose activity, negative = inhibition, most hits filed as inhibitors; note: % is set by controls: 0 for no effect and ±100 for the full control effect; nearly all actives have a fitted effect of over 75% in size
# Target sequence (Q96KQ7 913-1193 limits assumed): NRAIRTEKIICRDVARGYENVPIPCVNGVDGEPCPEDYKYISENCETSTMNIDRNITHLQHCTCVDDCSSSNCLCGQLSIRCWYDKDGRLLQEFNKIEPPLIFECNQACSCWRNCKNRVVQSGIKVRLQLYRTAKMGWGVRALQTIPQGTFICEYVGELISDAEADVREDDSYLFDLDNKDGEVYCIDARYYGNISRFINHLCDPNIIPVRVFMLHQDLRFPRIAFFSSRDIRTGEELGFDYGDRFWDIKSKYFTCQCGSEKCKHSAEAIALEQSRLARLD
#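 G9a (20 nM) preincubated 15 min RT with compounds, then 500 nM biotinylated H3K9 peptide and 20 uM SAM added; 2 h RT reaction. Monomethyl-H3K9 product detected by AlphaScreen with anti-H3K9me1 antibody, streptavidin donor and anti-rabbit IgG acceptor beads.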
# HP1b chromo inh: blocks HP1-beta chromodomain binding to methylated histone tails | 0.56% of 390,000 active | Potency, µM (series often up to 114 µM), inactives show at the highest dose activity change, negative = inhibition, actives largely listed as inhibitors | P83916 | AlphaScreen HP1-beta / biotin-H3K9me3 peptide binding; note: nearly all actives have a fitted effect of over 70% in size
# Target sequence (P83916 whole entry, looked up): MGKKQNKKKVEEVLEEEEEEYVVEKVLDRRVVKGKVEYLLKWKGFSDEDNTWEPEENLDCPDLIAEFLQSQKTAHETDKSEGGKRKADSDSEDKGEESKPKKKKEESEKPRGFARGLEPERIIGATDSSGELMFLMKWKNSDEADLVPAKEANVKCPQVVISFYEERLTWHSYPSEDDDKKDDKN
#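 Compound inhibition of the preformed complex between 50 nM HP1-beta and 50 nM biotinylated H3K9me3 peptide was read by AlphaScreen. Buffer was PBS pH 7.4 with 0.01% Tween-20. Incubations ran 30 min at room temperature, with 10 ug/mL donor/acceptor beads.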
# JMJD2A Tudor: inhibitors of human JMJD2A Tudor domain | O75164 | AlphaScreen JMJD2A-Tudor / H3K4me3 peptide binding | Potency, µM (titrated, usually from 114 µM), without a hit: top-dose activity change, negative = inhibition, hits mostly inhibitors | 4.4% of 390,000 active; note: % is set by controls: 0 for no effect and ±100 for the full control effect; nearly all actives have a fitted effect of over 50% in size
# Sfp inh: Sfp phosphopantetheinyl transferase inhibition; Q9F4F7; Biochemical Sfp PPTase activity, qHTS; Potency, µM, for inactives: largest response in the series, negative = inhibition, actives largely listed as inhibitors; 3.5% of 310,000 active;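 note: the enzyme is Sfp with the accession as filed and its product quenches rhodamine fluorescence; 0% = enzyme reaction without inhibitor and -100% = no enzyme wells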
#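 Compounds were incubated with enzyme (final 15 nM) for 15 min at room temperature before substrate addition started the reaction. Fluorescence at 525 nm excitation, 598 nm emission was recorded immediately and after 30 minutes.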
# BAZ2B block: blocks human BAZ2B. Potency, µM (titrated, usually from 114 µM), for inactives: at the top dose activity change, negative = inhibition, most hits filed as inhibitors. 4.4% of 360,000 active. Q9UIF8. AlphaScreen BAZ2B-H3K14Ac peptide displacement; note: % is set by controls: 0 for no effect and ±100 for the full control effect; nearly all actives have a fitted effect of over 60% in size
#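 Multi-concentration screen (max 110 uM) measuring displacement of acetylated histone H3 peptide from BAZ2B by AlphaScreen, using 50 nM protein, 50 nM peptide and 10 ug/mL streptavidin donor plus Ni-chelate acceptor beads.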
# Active calls of the source: *; ? = inconclusive; . = no result shown; [ ] = dose if it differs, or a comment. Hits are enriched below; roughly 12% of the tested compounds scored in any of these assays. Calls come from the whole dose curve; as a rule, active = well fitted curve in the direction sought with a large enough effect; inconclusive = small, poorly fitted or top-dose-only effect, or another doubt; inactive = no such curve, though single readings can be large; an effect the other way counts as inactive or inconclusive. Potency is the fitted concentration of half-maximal effect.
SMILES,G9a inh,HP1b chromo inh,JMJD2A Tudor,Sfp inh,BAZ2B block
Cc1cc(=O)oc2c(CN3CCCCC3)c(O)c(Cl)cc12,-10%[12.7 µM],21%,4%,9%,0%
CN1/C(=C\C=[N+](C)c2ccccc2)C(C)(C)c2ccccc21,?,15%,35µM*,?,-36%
Cc1[nH]c2ccccc2c1/C=N/NC(N)=S,-26%[59 µM],1%,-25%,-5%,-34%
CCCn1c(SCC(=O)c2cc(C)c(C)cc2C)n[nH]c1=O,11µM*,35%,-5%,11%,3%
O=C(NCCCn1ccnc1)/C(=C/c1ccccc1)NC(=O)c1ccccc1,-14%[12.7 µM],6%,45µM*,1%,?
CCOC(=O)c1c(C)[nH]c(CCC(=O)Nc2ccc(C)c(F)c2)c1C,7%[59 µM],22%[57 µM],-1%,.,0%
Cc1nnc(N2C(=O)C(=O)/C(=C(/O)c3ccc4c(c3)OCCO4)C2c2ccc(F)cc2)s1 (stereo not given),45µM*,80%,-18%,2%,-25%[57.1 µM]
CC1COc2ccccc2N1S(=O)(=O)c1ccc(Cl)cc1 (stereo not given),122%,118%,85%,-22%,53%
Cc1cc(OCC(=O)NCc2ccncc2)ccc1Cl,5%,41%,18%,20%,-6%
Cc1cc(C)c(C)c(C(=O)CSc2nnc(C)c(=O)[nH]2)c1C,50µM*,.,.,?,-5%
COc1ccc(Cc2nnc(N)s2)cc1OC,7.9µM*,-20%,-16%,22µM*,-1%
Nc1nc(C(=O)N2CCOCC2)nn1C(=O)c1ccc(Cl)cc1,35µM*,70%,3%,5%,-18%
CCC1CCCCN1CCCNC(=O)CC1Oc2ccc(C)cc2NC1=O (stereo not given),32µM*,57%,-10%,-7%,2%
Cc1cc(C)c(NC(=O)Cn2c(=O)n(-c3ccc(F)cc3)c(=O)c3c(C)c(C(=O)N(C)C)sc32)c(C)c1,0%[59 µM],22%,-11%,.,-16%
O=C(CCc1ccccc1)NNC(=O)CCc1ccccc1,13%,39%,6%,5%,-11%
COc1cc(NS(=O)(=O)c2ccc(NS(=O)(=O)c3ccccc3)cc2)nc(OC)n1,56µM*,12%,-15%,14%,?
O=C(O)C(Cc1ccccc1)N1C(=O)c2c(Cl)c(Cl)c(Cl)c(Cl)c2C1=O (stereo not given),.,-4%,89µM*,.,.
COc1ccc(S(=O)(=O)Nc2c(C(=O)O)[nH]c3ccccc23)c(OC)c1,40µM*,9%,?,13%,?
CN1CCN(C2=C(NS(=O)(=O)c3ccccc3)C(=O)c3ccccc3C2=O)CC1,28µM*,1%,-16%,-11%,?
COc1cccc(-c2csc(NC(C)=O)n2)c1,10µM*,-11%,-8%,-13%,5%
OCCN(CCO)Cc1ccc(Br)cc1,20µM*,-35%,20µM*,-1%,50µM*
CC(C)Cc1nnc(NC(=O)CCC(=O)NCc2ccccc2Cl)s1,0%,45%,2%,19%,-14%
COc1cccc(/C=N/Nc2snc(SC)c2C#N)c1O,50µM*,11%,-35%[57.1 µM],7%,-36%
Cc1ccc(S(=O)(=O)/N=C2\C=C(Nc3ccc(O)cc3)C(=O)c3ccccc32)cc1,.,13µM*,5.6µM*,.,.
COc1ccc(C2C(C(=O)N3CCN(c4ccccc4)CC3)c3ccccc3C(=O)N2C)cc1OC (stereo not given),?,23%,-8%,-1%,-9%
SMILES,G9a inh,HP1b chromo inh,JMJD2A Tudor,Sfp inh,BAZ2B block
S=C(NCc1ccco1)N1CCN(c2ccccc2Cl)CC1,56µM*,-11%,-28%,-1%,-32%
COc1ccc(N2CCN(C3CCCN(Cc4ccc(F)cc4)C3)CC2)cc1 (stereo not given),?,-16%,-32%,4%,?
O=C(O)c1ccccc1OP(=O)(O)O,0%[21.5 µM],.,.,1%,.
Cc1cc(C)c(NC(=O)c2cc3c(nc4sccn43)s2)c(C)c1,50µM*,38%,2%,-19%,-3%
CC(NCc1cc(Br)ccc1OCC(=O)NCc1ccccc1)c1ccccc1 (stereo not given),-18%,24%,-17%,-21%,-20%
COc1ccc(O)c(/C=N/N2CCCCC2)c1,50µM*,4%,50µM*,8%,50µM*
O=C(NC(=S)NNC(=O)[C@H]1C[C@@H]1c1ccccc1)c1cccc(F)c1,16µM*,2%,-10%,32µM*,1%
COc1ccc(CNC(=O)Nc2cccs2)cc1OC,13µM*,-14%,-25%,25µM*,-29%
CC(C)C(=O)NC(c1ccccc1)c1cc([N+](=O)[O-])c2cccnc2c1O (stereo not given),?,-9%,?,-17%,5.6µM*
CCOC(=O)c1c(NC(=O)COC(=O)c2nccnc2N)sc2c1CCC2,1%[12.7 µM],21%,-15%,.,8%
COC(=O)C(NC(=O)c1ccccc1C(=O)O)c1ccc2ccccc2c1 (stereo not given),71µM*,60%,-3%,7%,-17%
CC(C)[C@@H]1NC(=O)N(c2ccc(Oc3ccccc3)cc2)C1=O,12%[59 µM],21%,-4%,4%,2%
CCOC(=O)CC1C(=O)NCCN1S(=O)(=O)c1ccc(C)cc1 (stereo not given),3%,38%,-13%,-4%,-6%
CCOC(=O)C1CCCN(C(=S)NC2CCCCC2)C1 (stereo not given),1%,12%,-13%,-2%,-7%
COc1cccc(-c2nnc(SCC(=O)OC(C)C)n2Cc2ccco2)c1,40µM*,-13%,-29%[11.4 µM],3%,-4%
COC(=O)CC1C(=O)NCCN1C(=S)Nc1cccc(C(F)(F)F)c1 (stereo not given),-1%,23%,-9%,-7%,-7%
COC(=O)C1Cc2c([nH]c3ccccc23)C2(CCN(Cc3ccccc3)CC2)N1 (stereo not given),45µM*,-15%,?,-5%,?
CCCCc1cc(=O)oc2cc(C)cc(OC(C)C(=O)O)c12 (stereo not given),-3%[12.7 µM],16%,-23%,37%,4%
Cc1ccc(SCC(=O)NCC2COc3ccccc3O2)cc1 (stereo not given),4%[12.7 µM],46%,-1%,.,-5%
CCN1C(=O)c2ccccc2Sc2ccc(C(=O)NCCCN(CC(C)C)CC(C)C)cc21,33%,13%,3%,-3%,5%
O=c1/c(=C/c2ccc(O)cc2)sc2n1CCCN=2,?,19%,-2%,2%,6%
CC(C)(C)OC(=O)N1CCC(c2c(C(=O)N3CCN(c4ncccn4)CC3)cnn2-c2ccccc2)CC1,2%[59 µM],61%,-10%,.,13%[57.1 µM]
O=C(Nc1ccccc1N1CCCC1)c1ccccc1Cl,40µM*,24%,-21%,12%,?
COc1ccc(-c2nc3ccccc3c(=O)n2Cc2ccc(CNC(=O)CO)cc2)cc1COc1ccc(NC(C)=O)cc1,.,.,79µM*,.,.
COc1ccc(CCNCC(=O)Nc2ccccc2C(F)(F)F)cc1,2.5µM*,?,3.2µM*,-12%,50µM*

# Source: PubChem BioAssay (National Center for Advancing Translational Sciences (NCATS))
